From PubChem BioAssay (NCI) come the findings set out here.

Test systems include MOLT-4 leukemia; SR leukemia; RPMI-8226 leukemia; OVCAR-8 ovarian; OVCAR-5 ovarian; OVCAR-4 ovarian; SK-OV-3 ovarian; IGROV1 ovarian; OVCAR-3 ovarian; HS 578T breast; NCI/ADR-RES ovarian; T-47D breast; BT-549 breast; MDA-MB-435 melanoma; SW-620 colon; MCF7 breast; HCT-116 colon; HCC-2998 colon; KM12 colon.
Common to all, as to assay: NCI-60 one-dose screen, 48 h (100 = growth as untreated, 0 = no growth, -100 = all killed)
What all share (details): 10 µM unless noted

The panel holds about 83,000 compounds, 20% with a hit somewhere; the sample as a whole holds those more often.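 48-hour exposure, single concentration, 96-well plates; percent growth endpoint where 0 means no net growth. Active: below 10.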 Unmarked numbers belong to inactive results. Calls of active or inactive are those of the source.

On to `ClCCN(CCCl)c1nc(Cl)c(C2CC(c3ccccc3)=NN2c2cc(Cl)cc(Cl)c2)s1` (stereo not drawn), for which the growth in the experiment on MOLT-4 leukemia is 101%; in the experiment on SR leukemia, 112%; with RPMI-8226 leukemia, 108%; in the experiment on OVCAR-8 ovarian, 100%; with OVCAR-5 ovarian, 102%; with OVCAR-4 ovarian, 96.9%. The growth in the experiment on SK-OV-3 ovarian was 105%; in the experiment on IGROV1 ovarian it was 101%; in the experiment with OVCAR-3 ovarian, 103%; in the experiment with HS 578T breast, 102%; in the experiment with NCI/ADR-RES ovarian it was 103%; in the experiment on T-47D breast, 97.8%. Besides, the growth with BT-549 breast is 107%; in the experiment on MDA-MB-435 melanoma, 109%; in the experiment with SW-620 colon it was 98.5%; in the experiment with MCF7 breast, 97.5%; with HCT-116 colon, 98.1%; in the experiment with HCC-2998 colon, 105%. In addition, the growth with KM12 colon was 100%.

As to `Nc1c(F)cc(-c2nc3cc(F)ccc3[se]2)cc1F`, the growth in the experiment with MOLT-4 leukemia was 78.7%; in the experiment with SR leukemia it was 20.6%; in the experiment on RPMI-8226 leukemia, 48.8%; in the experiment on OVCAR-8 ovarian, 95.5%; in the experiment on OVCAR-5 ovarian, 31.1%; with OVCAR-4 ovarian, 48.9%. For the same compound, the growth in the experiment on SK-OV-3 ovarian was 61.4%; in the experiment with IGROV1 ovarian, 19.5%; in the experiment with OVCAR-3 ovarian it was 71.3%; in the experiment on HS 578T breast it was 94.7%; in the experiment with NCI/ADR-RES ovarian, 94.6%; in the experiment with T-47D breast, 5.78% (active). The growth is 78.9% in the experiment with BT-549 breast; 106% in the experiment with MDA-MB-435 melanoma; 95.2% with SW-620 colon; 2.27% (active) with MCF7 breast; 37.1% in the experiment with HCT-116 colon; -44.5% (active) in the experiment with HCC-2998 colon. Besides, in the experiment on KM12 colon, the growth is 42.5%.

In the case of `CN1C(=O)C(=Cc2cn(CCCCCCn3c4ccccc4c(=O)c4ccccc43)c3ccccc23)C(=O)N(C)C1=O`, the growth in the experiment on MOLT-4 leukemia is 97.5%; with SR leukemia, 77%; in the experiment with RPMI-8226 leukemia, 103%; in the experiment with OVCAR-8 ovarian, 95.2%; with OVCAR-5 ovarian, 77%; in the experiment with OVCAR-4 ovarian, 95.2%. The growth is 87% in the experiment on SK-OV-3 ovarian; 90.5% in the experiment on IGROV1 ovarian; 102% with OVCAR-3 ovarian; 101% in the experiment on HS 578T breast; 90.7% in the experiment with NCI/ADR-RES ovarian; 75% in the experiment with T-47D breast. Also, the growth with BT-549 breast was 91.2%; with MDA-MB-435 melanoma, 107%; in the experiment with SW-620 colon, 103%; in the experiment with MCF7 breast it was 81.1%; in the experiment with HCT-116 colon, 85.5%; in the experiment on HCC-2998 colon, 99.4%. Moreover, the growth in the experiment on KM12 colon was 98.7%.

`CC(C)=CCC[C@H](C(=O)O)[C@@H]1CC[C@]2(C)C3=C(CC[C@@]12C)[C@@]1(C)CC[C@H](O)C(C)(C)[C@@H]1CC3`: the growth in the experiment with MOLT-4 leukemia was 88.6%; with SR leukemia, 91.8%; in the experiment with RPMI-8226 leukemia it was 88.8%; with OVCAR-8 ovarian, 96.4%; in the experiment on OVCAR-5 ovarian, 96.8%; in the experiment on OVCAR-4 ovarian, 103%. Further, the growth in the experiment with SK-OV-3 ovarian was 96.7%; with IGROV1 ovarian, 103%; in the experiment with OVCAR-3 ovarian, 107%; in the experiment with HS 578T breast, 99.9%; in the experiment on NCI/ADR-RES ovarian, 102%; with T-47D breast, 92.5%. Also, the growth is 75.2% with BT-549 breast; 103% in the experiment on MDA-MB-435 melanoma; 105% in the experiment on SW-620 colon; 88.9% in the experiment with MCF7 breast; 78.5% in the experiment with HCT-116 colon; 100% in the experiment with HCC-2998 colon. Moreover, the growth with KM12 colon is 99.7%.

On to `COC(=O)C1CCC(NC(=O)c2csc([C@@H](C[C@H](C(C)C)N(C)C(=O)[C@@H](NC(=O)[C@H]3CCCCN3C)C(C)C)OC(C)=O)n2)CC1` (stereo partly drawn), for which the growth with MOLT-4 leukemia is 18.1%; with SR leukemia it was 20.1%; in the experiment on RPMI-8226 leukemia it was 25.7%; in the experiment on OVCAR-8 ovarian, 19.3%; with OVCAR-5 ovarian, 53%; with OVCAR-4 ovarian, 45.3%. For the same compound, the growth in the experiment with SK-OV-3 ovarian was 20.8%; with IGROV1 ovarian, 28.3%; with OVCAR-3 ovarian it was -37.6% (active); in the experiment with HS 578T breast, 42.6%; with NCI/ADR-RES ovarian it was 11.8%; in the experiment with T-47D breast it was 64.4%. In addition, the growth in the experiment with BT-549 breast is -20.7% (active); in the experiment with MDA-MB-435 melanoma, -48.5% (active); with SW-620 colon, 28.1%; in the experiment on MCF7 breast, 19.4%; with HCT-116 colon, 5.04% (active); with HCC-2998 colon it was 20.2%. Besides, the growth in the experiment on KM12 colon was 9.7% (active).

Regarding `O=[N+]([O-])c1cc([N+](=O)[O-])c(Nn2c3ccccc3c3ccccc32)c([N+](=O)[O-])c1`, the growth in the experiment on MOLT-4 leukemia was 0.889% (active); in the experiment on SR leukemia it was 1.48% (active); with RPMI-8226 leukemia it was -20.5% (active); in the experiment with OVCAR-8 ovarian it was 5.97% (active); in the experiment on OVCAR-5 ovarian it was 29.4%; in the experiment with OVCAR-4 ovarian it was 6.45% (active). The growth in the experiment with SK-OV-3 ovarian is -17.2% (active); in the experiment on IGROV1 ovarian it was 22.8%; in the experiment with OVCAR-3 ovarian it was 12.4%; in the experiment on HS 578T breast, 5.42% (active); in the experiment on NCI/ADR-RES ovarian it was 7.52% (active); with T-47D breast it was -17.3% (active). In addition, the growth in the experiment on BT-549 breast is -27.4% (active); with MDA-MB-435 melanoma, 0.936% (active); in the experiment on SW-620 colon, 11.1%; with MCF7 breast, 2.34% (active); in the experiment with HCT-116 colon it was -10.1% (active); in the experiment with HCC-2998 colon it was 1.54% (active). Besides, the growth with KM12 colon was 4.34% (active).

As for `CO[C@H](C(=O)O)[C@@H]1Cc2cc3cc(OC4CC(OC5CC(O)C(O)C(C)O5)C(O)C(C)O4)c(C)c(O)c3c(O)c2C(=O)[C@H]1OC1CC(OC2CC(OC3CC(C)(O)C(O)C(C)O3)C(O)C(C)O2)C(O)C(C)O1` (stereo partly drawn), the growth is 1.78% (active) in the experiment on MOLT-4 leukemia; 10.4% in the experiment with SR leukemia; 6.67% (active) with RPMI-8226 leukemia; 13.5% in the experiment with OVCAR-8 ovarian; 17.6% in the experiment on OVCAR-5 ovarian; 19.7% in the experiment on OVCAR-4 ovarian. The growth in the experiment with SK-OV-3 ovarian is 23.7%; with IGROV1 ovarian, 35.4%; in the experiment with OVCAR-3 ovarian it was 10%; in the experiment with HS 578T breast, -1.09% (active); with NCI/ADR-RES ovarian, 74%; in the experiment on T-47D breast, 12.8%. Moreover, the growth in the experiment with BT-549 breast is -41.9% (active); with MDA-MB-435 melanoma it was 1.21% (active); in the experiment with SW-620 colon it was 19.1%; in the experiment with MCF7 breast it was 7.44% (active); with HCT-116 colon, 6.04% (active); in the experiment on HCC-2998 colon, -37.8% (active). For the same compound, the growth in the experiment on KM12 colon was 7.07% (active).
